A short description of assay [1]: NCI Yeast Anticancer Drug Screen. Data for the rad50 strain (AID 155).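 Also: 0% = growth of vehicle-only cultures of the same strain.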 To be noted: S. cerevisiae rad50 strain growth inhibition, hits give high values. The gist of the method:
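Relative growth inhibition (compound vs vehicle) was measured in yeast with a defined repair-gene alteration.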

The nature of assay [2]: NCI Yeast Anticancer Drug Screen. Data for the mec2-1 strain (AID 157). The following applies: S. cerevisiae mec2-1 strain, hits give high values. The gist of the method: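 Each compound was tested on mec2-1 yeast, a strain altered in DNA damage repair or cell cycle control. Growth inhibition is reported relative to vehicle.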
Assay [3] in a line: NCI Yeast Anticancer Drug Screen. Data for the sgs1 mgt1 strain (AID 161).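 Also: 0% = growth of cultures given vehicle only.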 The following applies: S. cerevisiae sgs1 mgt1 strain, hits give high values. In short, it runs like this: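 Inhibition of yeast growth, normalised to vehicle-treated controls, is reported for a strain bearing genetic alterations in DNA damage repair.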
Assay [4] can be described thus: NCI Yeast Anticancer Drug Screen. Data for the cln2 rad14 strain (AID 165).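 Also: 0% = growth equal to vehicle treated cultures.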 The following applies: S. cerevisiae cln2 rad14 strain, hits give high values. In short, it runs like this: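 Test compounds were added to cln2 rad14 yeast cultures; inhibition of growth was then determined by comparison with vehicle treatment.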
The nature of assay [5]: NCI Yeast Anticancer Drug Screen. Data for the bub3 strain (AID 167). To be noted: S. cerevisiae bub3 mutant strain, hits give high values. The gist of the method: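 Screening used yeast with an engineered genetic alteration affecting cell cycle control. Compound-exposed cultures were compared with vehicle cultures, and reduced growth was taken as inhibition.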
Assay [6] is described as follows: NCI Yeast Anticancer Drug Screen. Data for the mlh1 rad18 strain (AID 175). To be noted: S. cerevisiae mlh1 rad18 strain growth inhibition, hits give high values. The gist of the method:
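Inhibition values reflect reduced growth of mutant yeast versus vehicle-treated controls following compound exposure; the mutations affect DNA damage repair.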

[7] abbreviates: at 5.0 µM (retest, dose inferred, filed as 0.5).
[8] abbreviates: at 50.0 µM (retest, dose inferred, filed as 5.0).

About 79,000 compounds went through this panel and 15% of them were active in at least one assay; those are over-represented in the sample as a whole. Unmarked numbers belong to inactive results. Activity calls are given as the source filed them. Rule as the data show it: active = growth inhibition above about 70%; inactive = the rest.

In the case of `CCCC#CCCOC(=O)c1cc([N+](=O)[O-])cc([N+](=O)[O-])c1`, the growth inhibition in assay [1] (setting [7]) is 3%; in assay [1] (setting [8]), 97% (active); in assay [1] (at 50.0 µM), 99.2% (active); in assay [2] (setting [7]), 5%; in assay [2] (setting [8]), 99% (active); in assay [2] (at 50.0 µM), 98.5% (active). Also, the growth inhibition in assay [3] (setting [7]) was 12%; in assay [3] (setting [8]), 99% (active); in assay [3] (at 50.0 µM), 99.5% (active); in assay [4] (setting [7]), -7%; in assay [4] (setting [8]), 76% (active); in assay [4] (at 50.0 µM) it was 98.9% (active). Further, the growth inhibition was -11% in assay [5] (setting [7]); 96% (active) in assay [5] (setting [8]); 99.4% (active) in assay [5] (at 50.0 µM); 5% in assay [6] (setting [7]); 98% (active) in assay [6] (setting [8]); 98.5% (active) in assay [6] (at 50.0 µM).
For the compound `CCCCCCCCC1(C(=O)OCCN(CC)CC)CCCCC1`, the growth inhibition was 8% in assay [1] (setting [7]); 99% (active) in assay [1] (setting [8]); 99.8% (active) in assay [1] (at 50.0 µM); 0% in assay [2] (setting [7]); 100% (active) in assay [2] (setting [8]); 99.8% (active) in assay [2] (at 50.0 µM). Also, the growth inhibition in assay [3] (setting [7]) is 36%; in assay [3] (setting [8]) it was 99% (active); in assay [3] (at 50.0 µM) it was 99.5% (active); in assay [4] (setting [7]), 13%; in assay [4] (setting [8]), 100% (active); in assay [4] (at 50.0 µM), 99.8% (active). The growth inhibition in assay [5] (setting [7]) is 22%; in assay [5] (setting [8]) it was 99% (active); in assay [5] (at 50.0 µM) it was 99.2% (active); in assay [6] (setting [7]), 12%; in assay [6] (setting [8]), 98% (active); in assay [6] (at 50.0 µM), 99.7% (active).
With `NN(c1ccccc1)c1cccc2ccccc12`, the growth inhibition was 2% in assay [1] (setting [7]); 96% (active) in assay [1] (setting [8]); -16.4% in assay [1] (at 50.0 µM); -1% in assay [2] (setting [7]); 97% (active) in assay [2] (setting [8]); 3.7% in assay [2] (at 50.0 µM). The growth inhibition in assay [3] (setting [7]) is 1%; in assay [3] (setting [8]) it was 97% (active); in assay [3] (at 50.0 µM) it was 39.1%; in assay [4] (setting [7]), -4%; in assay [4] (setting [8]), 95% (active); in assay [4] (at 50.0 µM), -23.8%. The growth inhibition in assay [5] (setting [7]) is -1%; in assay [5] (setting [8]) it was 96% (active); in assay [5] (at 50.0 µM) it was 75.9% (active); in assay [6] (setting [7]), 1%; in assay [6] (setting [8]), 96% (active); in assay [6] (at 50.0 µM) it was 25.1%.
Consider `CCCN1CCN(c2ccc([N+](=O)[O-])c3no[n+]([O-])c23)CC1`, for which the growth inhibition in assay [1] (setting [7]) is 97% (active); in assay [1] (setting [8]), 99% (active); in assay [1] (at 50.0 µM) it was 89% (active); in assay [2] (setting [7]) it was 97% (active); in assay [2] (setting [8]), 99% (active); in assay [2] (at 50.0 µM) it was 93.3% (active). Moreover, the growth inhibition in assay [3] (setting [7]) is 92% (active); in assay [3] (setting [8]) it was 99% (active); in assay [3] (at 50.0 µM) it was 89.5% (active); in assay [4] (setting [7]) it was 52%; in assay [4] (setting [8]), 99% (active); in assay [4] (at 50.0 µM), 80.3% (active). Besides, the growth inhibition in assay [5] (setting [7]) was 58%; in assay [5] (setting [8]), 98% (active); in assay [5] (at 50.0 µM), 90.2% (active); in assay [6] (setting [7]), 97% (active); in assay [6] (setting [8]), 99% (active); in assay [6] (at 50.0 µM) it was 88.6% (active).
For the compound `N#Cc1c(-c2ccc(Cl)cc2)c(C#N)c(=O)n(NS(=O)(=O)c2ccccc2)c1S`, the growth inhibition in assay [1] (setting [7]) is 51%; in assay [1] (setting [8]) it was 83% (active); in assay [1] (at 50.0 µM), 39.6%; in assay [2] (setting [7]), 29%; in assay [2] (setting [8]), 78% (active); in assay [2] (at 50.0 µM), 86.2% (active). Also, the growth inhibition in assay [3] (setting [7]) is 30%; in assay [3] (setting [8]), 93% (active); in assay [3] (at 50.0 µM) it was 81.3% (active); in assay [4] (setting [7]), 46%; in assay [4] (setting [8]), 63%; in assay [4] (at 50.0 µM) it was 19.4%. In addition, the growth inhibition was 50% in assay [5] (setting [7]); 88% (active) in assay [5] (setting [8]); 70.8% (active) in assay [5] (at 50.0 µM); 36% in assay [6] (setting [7]); 71% (active) in assay [6] (setting [8]); 77.5% (active) in assay [6] (at 50.0 µM).
`O=C1CSC(Cc2nc3ccccc3[nH]2)=N1`: the growth inhibition in assay [1] (setting [7]) is 30%; in assay [1] (setting [8]), 79% (active); in assay [1] (at 50.0 µM), 76.7% (active); in assay [2] (setting [7]), 26%; in assay [2] (setting [8]) it was 79% (active); in assay [2] (at 50.0 µM), 79.5% (active). In addition, the growth inhibition in assay [3] (setting [7]) is 44%; in assay [3] (setting [8]), 87% (active); in assay [3] (at 50.0 µM), 73% (active); in assay [4] (setting [7]), 36%; in assay [4] (setting [8]), 55%; in assay [4] (at 50.0 µM) it was 69%. Also, the growth inhibition in assay [5] (setting [7]) was 22%; in assay [5] (setting [8]) it was 71% (active); in assay [5] (at 50.0 µM), 77.8% (active); in assay [6] (setting [7]), 48%; in assay [6] (setting [8]), 90% (active); in assay [6] (at 50.0 µM), 74.9% (active).

Values taken from PubChem BioAssay (NCI).
